Source: PubChem BioAssay (NCATS)
Inconclusive results are not listed. Activity calls are given as the source filed them. Unless noted, calls come from the whole dose curve; as a rule, active = well fitted curve in the direction sought with a large enough effect; inconclusive = small, poorly fitted or top-dose-only effect, or another doubt; inactive = no such curve, though single readings can be large; an effect the other way counts as inactive or inconclusive.

Key:
[1] = system: Zika virus NS2B-NS3 protease; test: Primary screen GU AMC qHTS for Zika virus inhibitors (AID 1347154); note: nearly all actives have a fitted effect of over 70% in size
In short: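 Unlinked Zika NS2B hydrophilic domain/NS3 protease domain noncovalent complex (25 nM final) in 10 mM Tris-HCl pH 8.0, 0.01% Tween 20, with AMC peptide substrate. Fluorescence (ex 340, em 450 nm) change over 15 min, room temperature; percent inhibition fitted to 4-parameter Hill equation.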

[2] = biological target: Calcium and integrin-binding protein 1 (Homo sapiens) (UniProt Q99828); test: Primary qHTS for Identification of Calcium Integrin Binding Protein 1 (CIB1) Competitor (AID 1508620)
Chain of Calcium and integrin-binding protein 1 (Homo sapiens) (Q99828 whole entry, looked up): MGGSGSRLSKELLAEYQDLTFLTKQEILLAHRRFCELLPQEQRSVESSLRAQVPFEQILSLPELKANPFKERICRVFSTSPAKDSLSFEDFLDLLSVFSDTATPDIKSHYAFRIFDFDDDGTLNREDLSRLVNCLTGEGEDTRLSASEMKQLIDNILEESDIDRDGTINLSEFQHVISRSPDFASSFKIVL
In short: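 Fluorescence polarization competition: CIB1-GST (1 uM final) preincubated with compound 15 min at room temperature, then FITC-labeled alphaIIb peptide (100 nM final) added for another 15 min. Polarization read at Ex 480/Em 540.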

[3] = biological target: Cytochrome P450 3A4 (Homo sapiens) (UniProt P08684); test: Cytochrome P450 family 3 subfamily A member 4 (CYP3A4) small molecule antagonists: luciferase qHTS assay (AID 1645841; active = well fitted curve in the direction sought with a large enough effect in the repeat runs; an effect the other way counts as inactive or inconclusive; note: nearly all actives have a fitted effect of over 45% in size)
Chain of Cytochrome P450 3A4 (Homo sapiens) (P08684 whole entry, looked up): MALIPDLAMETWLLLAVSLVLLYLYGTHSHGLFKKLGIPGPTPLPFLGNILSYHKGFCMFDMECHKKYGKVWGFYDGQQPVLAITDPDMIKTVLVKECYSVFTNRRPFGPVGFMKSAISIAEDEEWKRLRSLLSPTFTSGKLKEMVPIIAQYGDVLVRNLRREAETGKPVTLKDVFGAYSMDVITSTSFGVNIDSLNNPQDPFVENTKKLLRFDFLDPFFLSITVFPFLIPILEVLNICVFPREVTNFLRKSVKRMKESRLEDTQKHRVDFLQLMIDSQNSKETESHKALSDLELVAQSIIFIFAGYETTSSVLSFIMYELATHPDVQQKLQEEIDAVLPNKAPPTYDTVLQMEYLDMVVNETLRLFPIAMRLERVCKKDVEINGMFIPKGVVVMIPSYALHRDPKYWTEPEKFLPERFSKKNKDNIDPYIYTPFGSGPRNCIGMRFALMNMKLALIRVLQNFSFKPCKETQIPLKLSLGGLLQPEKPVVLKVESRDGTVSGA
In short: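 P450-Glo CYP3A4 enzyme with proluciferin substrate was preincubated with DMSO-dissolved compounds for 10 min at room temperature. NADPH regeneration solution started a 1 h reaction. Detection reagent stopped it, and luminescence was read after 20 min.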

[4] = biological target: Cytochrome P450 2C9 (Homo sapiens) (UniProt P11712); test: Cytochrome P450 family 2 subfamily C member 9 (CYP2C9) small molecule antagonists: luciferase qHTS assay (AID 1645842; active = well fitted curve in the direction sought with a large enough effect in the repeat runs; an effect the other way counts as inactive or inconclusive; note: nearly all actives have a fitted effect of over 55% in size)
Chain of Cytochrome P450 2C9 (Homo sapiens) (P11712 whole entry, looked up): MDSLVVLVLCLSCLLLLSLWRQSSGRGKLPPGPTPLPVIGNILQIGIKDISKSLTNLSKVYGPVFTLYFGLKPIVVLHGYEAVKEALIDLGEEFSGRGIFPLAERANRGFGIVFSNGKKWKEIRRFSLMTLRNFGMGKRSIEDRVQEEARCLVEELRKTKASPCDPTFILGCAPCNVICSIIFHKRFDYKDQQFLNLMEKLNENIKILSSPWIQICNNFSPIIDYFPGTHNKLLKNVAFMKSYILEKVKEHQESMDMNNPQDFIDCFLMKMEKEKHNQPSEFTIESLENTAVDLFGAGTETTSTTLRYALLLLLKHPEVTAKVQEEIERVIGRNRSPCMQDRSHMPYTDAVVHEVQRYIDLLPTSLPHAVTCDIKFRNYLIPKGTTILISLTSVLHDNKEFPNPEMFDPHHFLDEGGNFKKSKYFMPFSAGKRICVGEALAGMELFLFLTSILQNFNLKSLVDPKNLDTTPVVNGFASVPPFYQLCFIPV
In short: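 P450-Glo CYP2C9 system: proluciferin substrate with enzyme in mix containing 0.4% BSA, 10 min at room temperature, then NADPH regeneration solution added and incubated 1 h at 37C. Detection reagent stopped reaction; luminescence read after 20 min as RLU.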

[5] = Primary qHTS for inhibitors of nuclear receptor binding SET domain protein 2 (NSD2) in an isogenic RCH-ACV NSD2 p.E1099K mutant (9B) (AID 1645876); note: % is set by controls: 0 for no effect and ±100 for the full control effect; nearly all actives have a fitted effect of over 70% in size
[6] = Primary qHTS for inhibitors of nuclear receptor binding SET domain protein 2 (NSD2) in an RCH-ACV wild type WT cells (2C) (AID 1645877); note: nearly all actives have a fitted effect of over 70% in size
[7] = biological target: Glutathione peroxidase 1 (Homo sapiens) (UniProt P07203); test: Primary qHTS Assay for Inhibitors of Recombinant Selenoprotein Glutathione Peroxidase 1 (GPX1) (AID 1845191); note: % is set by controls: 0 for no effect and ±100 for the full control effect; nearly all actives have a fitted effect of over 65% in size
Chain of Glutathione peroxidase 1 (Homo sapiens) (P07203 whole entry, looked up): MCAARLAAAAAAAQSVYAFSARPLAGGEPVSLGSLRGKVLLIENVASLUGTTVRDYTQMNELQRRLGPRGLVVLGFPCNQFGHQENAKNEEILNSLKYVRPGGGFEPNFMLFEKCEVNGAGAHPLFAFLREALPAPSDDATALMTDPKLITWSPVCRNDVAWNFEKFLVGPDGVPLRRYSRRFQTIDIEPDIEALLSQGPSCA
In short: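 GPX1 10 nM, GR 100 nM, GSH 1 mM, NADPH 0.5 mM, CHP 0.5 mM (final). 30-min cpd preincubation, RT. Ex340/Em450 read t=0, t=15 min.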

[8] = biological target: Phospholipid hydroperoxide glutathione peroxidase GPX4 (Homo sapiens) (UniProt P36969); test: Primary qHTS Assay for Inhibitors of Recombinant Selenoprotein Glutathione Peroxidase 4 (GPX4) (AID 1845192); details: outcome: dose series up to 50 µM unless noted; note: nearly all actives have a fitted effect of over 65% in size
Chain of Phospholipid hydroperoxide glutathione peroxidase GPX4 (Homo sapiens) (P36969 whole entry, looked up): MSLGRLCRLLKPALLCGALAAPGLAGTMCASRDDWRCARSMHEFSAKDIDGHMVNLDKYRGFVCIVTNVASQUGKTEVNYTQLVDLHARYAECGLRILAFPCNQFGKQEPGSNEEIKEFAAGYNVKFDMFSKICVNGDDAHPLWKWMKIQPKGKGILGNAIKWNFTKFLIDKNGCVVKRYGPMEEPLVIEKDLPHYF
In short: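 qHTS, GR-coupled: GPX4 200 nM + cpd 30 min RT → GSH 1 mM, NADPH 0.5 mM, GR 100 nM → CHP 0.5 mM start; fluor 340/450 at t0 and t15 min; no-enzyme wells as control.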

[9] = AP1 Signaling Pathway (AID 357; active = well fitted curve in either direction with a large enough effect, not every such curve was filed as active;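 note: ME-180 reporter cells stimulated with EGF at its EC50 level; % is set by controls: 0 for no effect and ±100 for the full control effect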); details: ME-180 AP-1-bla reporter, EGF-induced, beta-lactamase ratio, 5 h; at 38 µM (top of the series)
In short: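 Modulation of EGF-driven AP-1 transcription was assessed with a beta-lactamase reporter in ME-180 cells. Compound and EC50 EGF were co-incubated 5 hours at 37 °C before 2.5-hour CCF4 loading at room temperature and dual-emission reading.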

[10] = NFAT Signaling Pathway (AID 444; active = well fitted curve in either direction with a large enough effect, not every such curve was filed as active;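 note: carbachol stimulus at about its EC50 of 1 µM final; % is set by controls: 0 for no effect and ±100 for the full control effect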); details: Jurkat NFAT-bla M1, carbachol, beta-lactamase ratio, 5 h; at 38 µM (top of the series)
In short: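 Jurkat cells carrying an NFAT-driven β-lactamase reporter and co-transfected muscarinic M1 receptor were treated with compound plus carbachol (1 uM final, an EC50 level) for 5 h at 37 °C. CCF4 loading followed for 1 h at RT; 460/530 nm ratio gave %activity.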

[11] = Stat Signaling Pathway (AID 446; active = well fitted curve in either direction with a large enough effect, not every such curve was filed as active;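 note: ME-180 cervical cancer cells given 40 pM IL-6 alongside compound; SIE-controlled beta-lactamase reporter measured as 460/530 nm FRET emission ratio; % is set by controls: 0 for no effect and ±100 for the full control effect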); details: ME-180 (cervical carcinoma) SIE beta-lactamase reporter, IL-6 stimulated, 5 h; at 38 µM (top of the series)
In short: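 Overnight-plated ME-180 cells bearing a STAT Inducible Element beta-lactamase reporter; 5 h co-exposure to compound and 40 pM IL-6; values normalized to 300 pM IL-6 and 125 nM JAK inhibitor controls.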

[12] = biological target: Glucocorticoid receptor (Homo sapiens) (UniProt P04150); test: GR-GFP Redistribution (AID 450;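 active = compounds whose dose series gives a full or clear partial fitted curve of increased nuclear translocation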; note: potency is the fitted concentration of half-maximal effect); details: U2OS GR-GFP nuclear translocation, laser cytometry, 2 h
Chain of Glucocorticoid receptor (Homo sapiens) (P04150 whole entry, looked up): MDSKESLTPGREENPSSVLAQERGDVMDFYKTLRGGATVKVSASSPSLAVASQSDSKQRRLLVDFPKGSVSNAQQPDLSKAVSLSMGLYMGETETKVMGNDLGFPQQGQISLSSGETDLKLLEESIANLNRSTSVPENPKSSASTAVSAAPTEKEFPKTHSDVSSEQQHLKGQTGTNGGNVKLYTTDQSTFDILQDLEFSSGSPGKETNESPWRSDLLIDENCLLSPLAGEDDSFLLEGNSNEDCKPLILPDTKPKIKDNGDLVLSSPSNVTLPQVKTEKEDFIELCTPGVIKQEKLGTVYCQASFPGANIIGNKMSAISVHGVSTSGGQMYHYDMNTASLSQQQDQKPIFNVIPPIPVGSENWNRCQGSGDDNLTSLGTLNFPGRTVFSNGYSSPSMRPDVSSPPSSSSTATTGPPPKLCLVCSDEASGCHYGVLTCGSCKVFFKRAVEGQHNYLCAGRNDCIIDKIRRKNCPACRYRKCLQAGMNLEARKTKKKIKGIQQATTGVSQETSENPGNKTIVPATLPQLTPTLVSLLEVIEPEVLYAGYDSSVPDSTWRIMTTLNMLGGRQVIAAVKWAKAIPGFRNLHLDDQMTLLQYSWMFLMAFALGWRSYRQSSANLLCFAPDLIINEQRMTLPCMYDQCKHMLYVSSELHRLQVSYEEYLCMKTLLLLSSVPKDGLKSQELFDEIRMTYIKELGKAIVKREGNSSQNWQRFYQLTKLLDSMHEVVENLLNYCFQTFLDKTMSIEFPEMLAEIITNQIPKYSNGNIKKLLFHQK

[13] = biological target: 3',5'-cyclic-AMP phosphodiesterase 4B (Homo sapiens) (UniProt Q07343); test: qHTS Assay for Inhibitors of PDE-IV (AID 607; active = well fitted activation curve with a large enough effect in the main read-out, with a control signal flat, not every such curve was filed as active; note: % of control where 0% means no effect)
Chain of 3',5'-cyclic-AMP phosphodiesterase 4B (Homo sapiens) (Q07343 whole entry, looked up): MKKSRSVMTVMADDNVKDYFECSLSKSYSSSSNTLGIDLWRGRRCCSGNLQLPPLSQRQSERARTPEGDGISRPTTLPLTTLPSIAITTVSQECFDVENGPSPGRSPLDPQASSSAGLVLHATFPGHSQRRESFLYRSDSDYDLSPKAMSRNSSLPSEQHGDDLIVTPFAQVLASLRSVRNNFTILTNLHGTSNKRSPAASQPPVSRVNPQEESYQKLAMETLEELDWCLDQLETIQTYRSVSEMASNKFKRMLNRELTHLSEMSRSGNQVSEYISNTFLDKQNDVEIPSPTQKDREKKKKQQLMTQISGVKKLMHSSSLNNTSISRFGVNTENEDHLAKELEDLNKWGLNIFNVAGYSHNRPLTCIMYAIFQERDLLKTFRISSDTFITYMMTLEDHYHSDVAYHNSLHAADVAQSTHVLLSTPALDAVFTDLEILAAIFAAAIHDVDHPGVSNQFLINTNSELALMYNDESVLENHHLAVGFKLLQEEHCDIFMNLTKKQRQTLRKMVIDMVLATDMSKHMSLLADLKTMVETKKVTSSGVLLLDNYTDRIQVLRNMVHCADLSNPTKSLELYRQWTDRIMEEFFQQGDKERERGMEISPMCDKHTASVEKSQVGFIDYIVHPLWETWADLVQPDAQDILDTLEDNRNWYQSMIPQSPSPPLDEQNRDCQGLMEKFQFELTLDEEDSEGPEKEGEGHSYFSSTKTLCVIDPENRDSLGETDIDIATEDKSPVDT
In short: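 Live HEK293 cells with a modified cyclic nucleotide-gated (CNG) channel report intracellular cAMP via membrane-potential dye fluorescence (ex 535/em 590 nm). Endogenous PDE-IV was targeted. Compounds were tested at up to 22.9 uM final; RO 20-1724 100 uM served as control.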

[14] = biological target: Guanine nucleotide-binding protein G(i) subunit alpha-1 (Homo sapiens) (UniProt P63096); test: qHTS Assay for Inhibitors of RGS12 GoLoco Motif Activity (Green Fluorophore) (AID 879);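 note: 0% = labeled peptide with Gαi1 and full inhibition = labeled peptide alone without protein; negative values mean loss of peptide binding seen as reduced polarization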
Chain of Guanine nucleotide-binding protein G(i) subunit alpha-1 (Homo sapiens) (P63096 whole entry, looked up): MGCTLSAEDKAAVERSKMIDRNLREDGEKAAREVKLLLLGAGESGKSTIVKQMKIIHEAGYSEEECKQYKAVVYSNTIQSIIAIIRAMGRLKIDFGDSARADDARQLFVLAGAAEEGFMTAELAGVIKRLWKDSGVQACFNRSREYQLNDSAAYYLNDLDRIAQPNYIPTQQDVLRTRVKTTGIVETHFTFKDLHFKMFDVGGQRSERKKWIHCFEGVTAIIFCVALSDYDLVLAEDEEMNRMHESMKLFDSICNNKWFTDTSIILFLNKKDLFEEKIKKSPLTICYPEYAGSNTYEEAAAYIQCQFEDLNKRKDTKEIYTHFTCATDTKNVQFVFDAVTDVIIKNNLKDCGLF
In short: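 A drop in FITC polarization marked displacement of the FITC-tagged RGS12 GoLoco peptide (10 nM) from Gαi1 (50 nM). Compounds were incubated 10 min at room temperature in Tris pH 7.5 buffer containing 150 mM NaCl, 0.1 mM GDP and 0.05% NP40; unlabeled peptide titration served as control.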

[15] = biological target: Cytochrome P450 2C9 (Homo sapiens) (UniProt P11712); test: qHTS Assay for Inhibitors and Substrates of Cytochrome P450 2C9 (AID 883); note: % is set by controls: 0 for no effect and ±100 for the full control effect; nearly all actives have a fitted effect of over 60% in size
In short: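 A luminogenic readout tracked human CYP2C9 (10nM) converting deoxyluciferin (100uM, at KM) in 25mM KPO4 during 60 min at 37C with regenerated NADPH. Values normalized to 57uM sulphaphenazole as complete inhibition.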

[16] = biological target: Cytochrome P450 3A4 (Homo sapiens) (UniProt P08684); test: qHTS Assay for Activators of Cytochrome P450 3A4 (AID 885); note: nearly all actives have a fitted effect of over 65% in size
In short: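 Using 20nM recombinant human CYP3A4 in potassium phosphate (200mM), substrate Luciferin-PPXE at 25uM, luminescent luciferin detection followed a 60-min RT NADPH reaction; data scaled to 57 uM ketoconazole.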

[17] = Confirmation and Secondary Assay for Modulators of Hemoglobin Beta Chain Splicing at IVS2 654 locus (AID 910);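 note: per-well total GFP intensity by laser scanning cytometry after 2-day treatment; % of control where 0% means no effect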
In short: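 HeLa cells stably carrying EGFP interrupted by mutant beta-globin IVS2-654 intron (CMV-driven) were treated with compound for 2 days at 37C; corrected splicing was scored as total peak GFP intensity per well (488 nm excitation, 500-520 nm emission).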

[18] = Confirmation and Secondary Assay for Modulators of Hemoglobin Beta Chain Splicing at IVS2 705 locus (AID 930);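 note: HeLa cells stably expressing the EGFP-705 splicing reporter; GFP fluorescence per well restored by corrected splicing of the IVS2-705 intron in EGFP; % of control where 0% means no effect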
In short: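 HeLa EGFP-705 reporter; 500 cells/well, o/n 37C 5% CO2; cpd 2 d; 488 ex/500-520 em laser scan; total peak GFP intensity/well. Ref: 500 nM […] antisense PNA.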

[19] = biological target: Pyruvate kinase PKM (Homo sapiens) (UniProt P14618); test: qHTS Assay for Activators of Human Muscle Pyruvate Kinase (AID 954; active = well fitted curve in the direction sought with a large enough effect, not every such curve was filed as active;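 note: 0% = uninhibited enzyme and -100% = no enzyme or full thiadiazolimine inhibition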)
Chain of Pyruvate kinase PKM (Homo sapiens) (P14618 whole entry, looked up): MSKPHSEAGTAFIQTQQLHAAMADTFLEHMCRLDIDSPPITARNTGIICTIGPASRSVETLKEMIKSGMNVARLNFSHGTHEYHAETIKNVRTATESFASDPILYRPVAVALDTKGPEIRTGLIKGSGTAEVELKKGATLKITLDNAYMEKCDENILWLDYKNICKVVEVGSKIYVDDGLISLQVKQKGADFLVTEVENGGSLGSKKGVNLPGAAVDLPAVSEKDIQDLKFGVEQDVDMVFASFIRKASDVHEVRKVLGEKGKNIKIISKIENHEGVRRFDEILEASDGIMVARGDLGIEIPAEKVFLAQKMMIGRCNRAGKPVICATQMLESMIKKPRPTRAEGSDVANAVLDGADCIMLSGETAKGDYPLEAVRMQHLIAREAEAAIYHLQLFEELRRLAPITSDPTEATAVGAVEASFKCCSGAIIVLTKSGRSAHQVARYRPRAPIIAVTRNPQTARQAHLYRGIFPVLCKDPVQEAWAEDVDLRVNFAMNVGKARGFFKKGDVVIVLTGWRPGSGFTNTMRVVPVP
In short: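 Screening used highly purified human pyruvate kinase M2 under submaximal activity, with PEP at its Km and ADP below Km. After an hour at room temperature, ATP was read by luciferase luminescence.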

[20] = biological target: Alpha-galactosidase A (Homo sapiens) (UniProt P06280); test: Counterscreen for Glucocerebrosidase Inhibitors: qHTS Assay for Human alpha-Galactosidase at pH 4.5 (AID 992); note: 0% is about no effect
Chain of Alpha-galactosidase A (Homo sapiens) (P06280 whole entry, looked up): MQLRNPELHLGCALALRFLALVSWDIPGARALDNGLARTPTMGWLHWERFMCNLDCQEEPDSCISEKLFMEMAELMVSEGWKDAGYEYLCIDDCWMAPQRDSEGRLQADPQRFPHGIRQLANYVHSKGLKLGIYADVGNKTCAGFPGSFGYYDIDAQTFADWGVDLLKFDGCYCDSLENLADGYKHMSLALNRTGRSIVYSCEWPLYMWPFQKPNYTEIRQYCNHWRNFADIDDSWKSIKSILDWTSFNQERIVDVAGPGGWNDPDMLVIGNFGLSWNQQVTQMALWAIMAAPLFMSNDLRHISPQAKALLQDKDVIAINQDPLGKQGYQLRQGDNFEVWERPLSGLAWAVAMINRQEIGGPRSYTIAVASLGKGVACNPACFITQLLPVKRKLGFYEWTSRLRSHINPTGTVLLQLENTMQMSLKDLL
In short: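 Each compound is preincubated briefly with 2 nM enzyme before substrate addition (80 uM); plates then sit 20 min at ambient temperature, are quenched with 1M NaOH/1M glycine, and read fluorometrically.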

[21] = biological target: alpha-glucosidase (Oryza sativa, rice) (UniProt Q653V4); test: Counterscreen for Glucocerebrosidase Inhibitors: qHTS Assay for Rice alpha-Glucosidase at pH 5.0 (AID 997);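 note: 0% = full activity with enzyme and -100% = basal without enzyme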
In short: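 Endpoint fluorogenic assay at pH 5.0: compounds (0.7 nM to 77 uM) titrated against 4 nM rice enzyme and 400 uM 4-MU-alpha-glucoside for 20 min at room temperature; NaOH/glycine stop, read ex 365/em 440 nm, Hill-fitted AC50.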

[22] = qHTS Assay for Lipid Storage Modulators (AID 1519; calls by dose curve; for activity change, negative = inhibition: % is set by controls: 0 for no effect and ±100 for the full control effect); details: Drosophila S3 cells, BODIPY lipid droplet/cell ratio, laser cytometry, cells loaded with oleic acid
In short: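 Cells seeded at 5,000 per well were treated with compounds over a concentration series and loaded with oleic acid (400 uM, as added). Lipid droplet fluorescence (488 nm excitation, 500-530 nm channel) was read by laser-scanning cytometry and normalized to 20 uM Triacsin C.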

[23] = biological target: DNA dC->dU-editing enzyme APOBEC-3G (Homo sapiens) (UniProt Q9HC16); test: qHTS for inhibitors of Vif-A3G interactions: Validation (AID 588379); note: 0% is about no effect
Chain of DNA dC->dU-editing enzyme APOBEC-3G (Homo sapiens) (Q9HC16 whole entry, looked up): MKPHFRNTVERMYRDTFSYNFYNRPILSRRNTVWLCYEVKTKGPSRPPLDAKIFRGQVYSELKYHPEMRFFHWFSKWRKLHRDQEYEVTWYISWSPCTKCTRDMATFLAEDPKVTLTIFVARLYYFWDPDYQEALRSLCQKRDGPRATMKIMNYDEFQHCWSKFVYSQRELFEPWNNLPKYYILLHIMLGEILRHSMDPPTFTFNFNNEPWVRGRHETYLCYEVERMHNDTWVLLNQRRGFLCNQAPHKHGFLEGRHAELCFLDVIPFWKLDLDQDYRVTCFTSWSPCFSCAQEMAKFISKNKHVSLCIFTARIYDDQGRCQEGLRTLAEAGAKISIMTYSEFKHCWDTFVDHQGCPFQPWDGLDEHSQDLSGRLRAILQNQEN
In short: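 Yellow fluorescence (Ex 488, Em 500-530) of Vif-coexpressing HeLa A3G-eYFP cells, scanned by Acumen cytometer, reports blocked A3G degradation. Cells plated at 700/well overnight at 37 deg C before compound addition, then a further overnight compound incubation at 37 deg C.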

[24] = Counterscreen qHTS for small molecule stabilizers of the endoplasmic reticulum resident proteome: GLuc-NoTag assay (AID 1508627);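 note: 0% = thapsigargin alone and -100% = DMSO vehicle control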
In short: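 Secreted GLuc lacking the SERCaMP modification is measured in SH-SY5Y cells exposed to compound for 19 h and then to thapsigargin (100 nM, 4 h) to deplete ER calcium; hits retested at 11 concentrations, up to 76.6 uM.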

[25] = Confirmatory qHTS for small molecule stabilizers of the endoplasmic reticulum resident proteome: Secreted ER Calcium Modulated Protein (SERCaMP) assay (AID 1508628); note: % is set by controls: 0 for no effect and ±100 for the full control effect; nearly all actives have a fitted effect of over 40% in size
In short: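 Reporter secretion upon ER calcium depletion (100 nM thapsigargin, 4 h, 37C) is measured as medium luminescence with coelenterazine, after 16 h compound pretreatment of SH-SY5Y-GLuc-SERCaMP cells; primary at three concentrations up to 38.3 uM, follow-up at 11 (up to 76.6 uM).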

CCCCN=C(N)NC(=N)N
inactive: outcome [1] | outcome [2] | outcome [3] | outcome [4] | Potency [5] | Potency [6] | Potency [7] | outcome [8] inactive [setting not given]

Oc1cc2c(cc1O)[C@H](c1ccccc1)CNCC2
inactive: activity change, negative = inhibition [9] -11.5% | activity change, negative = inhibition [10] -1.81% | activity, negative = inhibition [11] 0.446% | Potency [12] > 46 µM | Potency [13] | outcome [14] | Potency [15] | Potency [16] | outcome [17] | outcome [18] | outcome [19] | outcome [20] | outcome [21] | activity change, negative = inhibition ([22]; at 57.5 µM (top of the series)) -0.123% | Potency [23] | Potency [1] | Potency [24] | Potency [25]
3.98%: max response ([22]; measured here: lipid channel max response)
4.46%: max response ([22]; measured here: cell count channel max response)
